Test results: PubChem BioAssay AID720514 (Broad Institute, 2013)
Among all 2,100 compounds or so, about 300 (14%) were called active. Roughly 2% stayed inconclusive and do not appear here.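 Rule for the calls: active = every replicate test run called active, with the signal falling and half-maximal concentration within twice the top valid dose; inconclusive = the replicate test runs disagree in their calls; inactive = every test run inactive, including effects in the opposite direction.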 The list is a sample of the results. Potency and affinity values are given separately.

Test: inhibitors of PGC1a acetylation in cells, dose response, cell-based, cherry-picked samples (AID 720514);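 note: actives lower the acetylation signal so they count as inhibitors of PGC1a acetylation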
Conditions: U2OS PGC1a acetylation, AlphaLISA, overnight; series mostly up to 19.5 µM

outcome, inactive:
COc1ccc(C2CC(=O)N(C)c3ccccc3S2)cc1 (stereo not drawn)
CC1(C)CCCN(C(=O)N2c3ccccc3Sc3ccccc32)C1
Cc1ccc(S(=O)(=O)CCSC(=N)N)cc1
CC1CC1C(=O)OCC(=O)NCc1ccc(Cl)cc1 (stereo not drawn)
CC(=O)c1ccc(NC(=O)CSCC(=O)Nc2ccc3ccccc3c2)cc1
O=C(NCc1ccco1)c1scc2c1OCCO2
COc1ccc(CC(=O)OCC(=O)NCc2ccco2)cc1
CC1CCCCN1C(=O)/C(=C\c1ccccc1)c1ccccc1 (stereo not drawn)
CCSc1ccc(NC(=O)c2cccnc2)cc1
CCS(=O)(=O)N[C@H]1C=C[C@H](CC(=O)N2CCCCC2)O[C@H]1CO
C[C@H]1CN([C@@H](C)CO)S(=O)(=O)c2ccc(-c3cncnc3)cc2O[C@H]1CN(C)C(=O)CN(C)C
CC(=O)N(C)C[C@H]1Oc2cc(-c3ccc(C#N)cc3)ccc2S(=O)(=O)N([C@@H](C)CO)C[C@@H]1C
COc1ccc(S(=O)(=O)Nc2ccc3c(c2)C(=O)N([C@@H](C)CO)C[C@@H](C)[C@H](CN(C)S(=O)(=O)c2ccc(Cl)cc2)OCCCC[C@H](C)O3)cc1
COc1cc(CN2CC3(CCN(S(=O)(=O)c4cccs4)CC3)c3c(n(C)c4cc(OC)ccc34)[C@H]2CO)cc(OC)c1
O=S(=O)(c1cccc(F)c1)N1CCN(Cc2cc3c(cc2Br)OCCO3)CC1
Cc1ccc(-n2cccn2)c(CN2CCCC(C(=O)c3sccc3C)C2)c1 (stereo not drawn)
CCCNC(=O)[C@H]1[C@H](CO)[C@H]2Cn3c(ccc(-c4ccccc4)c3=O)[C@H]2N1C(=O)C1CC1
Cc1cc2c(cc1S(=O)(=O)N1CCc3ccccc31)NC(=O)CO2
CCOc1ccccc1N(C)C(=O)C1CCN(S(=O)(=O)c2cccc3nonc23)CC1
CCOC(=O)C1=CC[C@@H](c2ccc([N+](=O)[O-])cc2)N(S(=O)(=O)c2ccc(C)cc2)[C@H]1c1ccccc1
Cc1ccc(-c2nnc(N3CCN(C(=O)COc4ccccc4)CC3)c3ccccc23)cc1
CN1/C(=C\C(=O)c2cccc(S(=O)(=O)N3CCCCC3)c2)C(C)(C)c2ccccc21
CCOc1ccccc1CN1CCN(C2CCC2)CC1CCO (stereo not drawn)
CC(=O)c1cccc(N(C(=O)Cn2nnc3ccccc32)C(C(=O)NCc2ccccc2)c2ccccn2)c1 (stereo not drawn)
COc1ccc(OC)c(NC(=O)CSc2nnc(-c3cccnc3)s2)c1
COc1ccc(-c2nc(N)c(C#N)c(-c3cccnc3)c2C)cc1
CCCOc1ccc(C(=O)Nc2cccnc2)cc1
CCOC(=O)c1c(-c2ccc(C)cc2C)csc1NC(=O)CSc1nnnn1C
CCOC(=O)c1oc2ccc(S(=O)(=O)N3CCC(C)CC3)cc2c1C
O=C(CCCn1c(=O)[nH]c2cc(Cl)ccc2c1=O)NCCC1=CCCCC1
C[C@@H]1CN([C@H](C)CO)C(=O)c2c(c3ccccc3n2C)-c2ccccc2CO[C@@H]1CN(C)C(=O)Nc1ccccc1C(F)(F)F
COc1cc(OC)c2c(-c3cccc(-c4cccc(C)c4)c3)cc(=O)oc2c1
COc1ccc(CCNC(=O)c2cc(-c3ccco3)on2)cc1OC
O=C1OC(Oc2ccc(Br)cc2)(c2ccccc2)c2ccccc21 (stereo not drawn)
CC(=O)c1ccc(NC(=O)N2CCc3ccccc3C2)cc1
CC(=O)c1cccc(N(C(=O)c2cnccn2)C(C(=O)NCc2ccccc2)c2ccco2)c1 (stereo not drawn)
C[C@@H]1CN([C@@H](C)CO)C(=O)c2cccc(NC(=O)c3ccc(-c4nccs4)cc3)c2O[C@@H]1CN(C)C(=O)Nc1ccc(C(F)(F)F)cc1
C[C@H](CO)N1C[C@H](C)[C@@H](CN(C)Cc2ccc3c(c2)OCO3)Oc2ccc(NC(=O)Nc3ccc4c(c3)OCO4)cc2CC1=O
C[C@@H]1CN([C@@H](C)CO)C(=O)Cc2cc(NC(=O)Cc3ccccc3)ccc2O[C@H]1CN(C)C(=O)Nc1ccccc1
C[C@H]1CN([C@@H](C)CO)C(=O)c2cccc(NC(=O)Nc3cccc4ccccc34)c2O[C@H]1CN(C)Cc1ccc(C(=O)Nc2ccccc2N)cc1
C[C@H]1CN([C@@H](C)CO)C(=O)c2cccc(NC(=O)c3cnccn3)c2O[C@H]1CN(C)Cc1ccc(C(=O)Nc2ccccc2N)cc1
Cc1cc(Cn2nc(C(=O)NCc3cccc(C(F)(F)F)c3)cc2-c2ccccc2)on1
C[C@@H]1CN([C@@H](C)CO)C(=O)c2c(c3ccccc3n2C)-c2ccccc2CO[C@@H]1CN(C)C(=O)Nc1cccc(C(F)(F)F)c1
C=C/C=C/[C@@H]1C(=C)CN2[C@H]1[C@H](Cc1ccccc1)OC(=O)[C@@H]2Cc1ccccc1
O=C(NCCC(c1ccccc1)c1ccccc1)c1ccc(Br)o1
CC(C)[C@H](C)NC(=O)N(C)C[C@H]1OCc2ccccc2-c2c(n(C)c3ccccc23)C(=O)N([C@H](C)CO)C[C@H]1C
COc1ccc2c(c1)CCc1c(C(=O)NCCCn3ccnc3)noc1-2
Cc1ccc(S(=O)(=O)N[C@@H]2C=C[C@H](CC(=O)NCCN3CCCCC3)O[C@@H]2CO)cc1
CCCCC(=O)Nc1ccc(C(=O)NCCCn2ccnc2)cc1
OC[C@H]1O[C@@H](n2cnc3c(NCc4ccco4)ncnc32)[C@H](O)[C@@H]1O
O=C(Nc1ccccc1F)N1CCCCN2[C@H](CO)[C@H](c3ccc(C#Cc4ccccc4)cc3)[C@H]2C1
O=C(Nc1ccc(F)cc1)N1CCN(c2nc3ccccc3s2)CC1
O=C(Nc1ccc(F)cc1)N1CCCCN2[C@@H](CO)[C@@H](c3ccc(C#Cc4ccccc4)cc3)[C@@H]2C1
O=c1[nH]nc(SCCS(=O)(=O)c2ccc(F)cc2)n1-c1ccccc1
Cc1cc(C)cc(N(CC(=O)NC2CC3CCC2C3)S(C)(=O)=O)c1 (stereo not drawn)
O=C(CN1CCC(N2CCCCC2)CC1)N1CCCc2ccccc21
CCCc1cc2c(cc1N(C)S(=O)(=O)c1ccccc1)OCO2
Cc1ccc(NC(=O)CN2CCC(NC(=O)Cc3ccccc3)CC2)c(C)c1
O=C(Nc1ccccc1-c1ccccc1)NC1CC2CCCC(C1)N2Cc1ccc(F)cc1 (stereo not drawn)
Cc1nn2c(NCCCN3CCOCC3)c3c(nc2c1-c1ccccc1)CCC3
COC(=O)c1cc2ccsc2n1CC(=O)Nc1cc(Cl)ccc1OC
O=C(Cn1nc(C(=O)O)c2ccccc2c1=O)Nc1cccc(Br)c1
Cc1ccc(/C(N)=N/OC(=O)c2ccco2)cc1
CCCCN(CCCC)S(=O)(=O)c1ccc2oc(C(=O)N3CCOCC3)c(C)c2c1
COC(=O)[C@@]1(C)[C@H]2C(=O)N(Cc3ccccc3)C(=O)[C@H]2[C@H]2CN=C(SCC3CC3)N21
COc1ccc(-n2c(=O)c3c4c(sc3n3c(=S)[nH]nc23)CCC4)cc1
CCOc1ccc(NC(=O)CN2CCC(n3cnc4cc(F)ccc43)CC2)cc1
CO[C@@H](C(=O)N(C)C[C@H]1OCc2ccccc2-c2c(n(C)c3ccccc23)C(=O)N([C@H](C)CO)C[C@H]1C)c1ccccc1
Cc1ccccc1NC(=O)c1nc(S(C)(=O)=O)ncc1Cl
Cc1ccc(Cl)cc1NC(=O)Cn1nc(-c2cccs2)ccc1=O
C[C@@H]1CN([C@H](C)CO)C(=O)c2c(c3ccccc3n2C)-c2ccccc2CO[C@@H]1CN(C)C(=O)Nc1ccc2c(c1)OCO2
CC(Oc1ccc(Cl)cc1Cl)c1nc(-c2ccc(NC(=O)c3cccnc3)cc2)no1 (stereo not drawn)
Cc1ccc(-c2nn(C)c(=O)c3ccccc23)cc1S(=O)(=O)NCCN(C)C
O=C(C[C@H]1CC[C@H](NC(=O)NC2CCCCC2)[C@H](CO)O1)NCc1ccc(Cl)cc1
CCCCSc1ccc(NC(=O)c2cccnc2)cc1
CCn1c(SCC(N)=O)nnc1C(C)C
O=C1NC(=Nc2ccccc2Cl)S/C1=C\c1cccc([N+](=O)[O-])c1O
CC1(Cc2ccc(Cl)s2)C(=O)Nc2c(Cl)ccc(Cl)c21 (stereo not drawn)
O=C(NCc1ccccc1)N1CCC(n2cnc3cc(F)ccc32)CC1
COc1ccc(C(=O)NN(C)c2nc(-c3ccccc3)cc(C)c2S(C)(=O)=O)cc1
O=C(NCc1ccccc1)c1ccc(NC(=O)C2CC2)cc1
CSc1nn(-c2ccc(C(=O)OC(C(=O)NC(N)=O)C(C)C)cc2)c(=S)s1 (stereo not drawn)
CC(=O)Nc1ccc(NC(=O)CN(c2cc(Cl)ccc2Cl)S(C)(=O)=O)cc1
Cc1nc(N2CCN(S(=O)(=O)c3ccc(F)cc3)CC2)c2c(-c3cccs3)csc2n1
Cc1ccc(S(=O)(=O)NC(CC(C)C)C(=O)N2CCCCCCC2)cc1 (stereo not drawn)
O=[N+]([O-])c1ccc(S(=O)(=O)c2cccc(C(F)(F)F)c2)nc1
Nc1ccccc1Oc1ncc(C(F)(F)F)cc1Cl
CCOC(=O)c1sc2nc(C)nc(NCc3ccccc3OC)c2c1C
CCO[C@H]1OC(C(=O)Nc2ccccc2)=C[C@@H](c2csc3ccccc23)[C@@H]1CCCO
O=C(NCCCN1CCOCC1)c1ccccc1N1C(=O)[C@@H]2Cc3c([nH]c4ccccc34)C(c3ccccc3)N2C1=O (stereo partly drawn)
O=C(Cc1ccccn1)NCC[C@@H]1CC[C@@H](NC(=O)Nc2ccc(C(F)(F)F)cc2)[C@@H](CO)O1
O=C(Cc1ccccn1)NCC[C@@H]1CC[C@H](NC(=O)Nc2ccc(C(F)(F)F)cc2)[C@@H](CO)O1
Cc1cccc2sc(N3CCN(C(=O)c4cccs4)CC3)nc12
